# Reference: article PMC7862700, “An all-to-all approach to the identification of sequence-specific readers for epigenetic DNA modifications on cytosine”
# What was measured:
# Experiment in all cases: DAPPL (digital affinity profiling via proximity ligation, sequencing); 10 mM Tris-HCl pH 7.5, 50 mM NaCl, 1 mM DTT, 4% glycerol, room temperature, 30 min; GST-TFs on glutathione beads, 16-mer random dsDNA library, 0.1% formaldehyde crosslink after washing; high values mean tight binding
# FEV = target: T1, FEV (Homo sapiens, UniProt Q99581 1-238); conditions: protein: recombinant; tags: N-terminal GST; dsDNA, one strand shown
# T1 sequence: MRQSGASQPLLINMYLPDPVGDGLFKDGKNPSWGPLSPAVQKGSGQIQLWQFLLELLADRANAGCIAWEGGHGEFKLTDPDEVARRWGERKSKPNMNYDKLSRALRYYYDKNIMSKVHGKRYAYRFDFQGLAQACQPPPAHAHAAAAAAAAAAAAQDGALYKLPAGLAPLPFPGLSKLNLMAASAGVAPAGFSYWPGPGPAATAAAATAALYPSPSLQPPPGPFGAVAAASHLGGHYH
# Summary of the method: (§1)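 The binding signal reported is, for every hexamer, its read frequency for a factor over its read frequency for the tag-only sample. Reads came from pools of yeast-expressed, GST-fused human transcription factors on glutathione beads, barcoded with DNA and mixed with that sample, which were incubated with 200 nmole of a random double-stranded 16-mer DNA library in Tris/NaCl/DTT/glycerol buffer at room temperature for 30 min. After washing, the pools were crosslinked with 0.1% formaldehyde, proximity-ligated with BsaI/T4 ligase for 1 h at 37 °C, PCR-amplified and sequenced on an Illumina NextSeq500.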
# ETV5 = ETV5 (Homo sapiens, UniProt P41161 1-510); conditions: protein: recombinant; tags: N-terminal GST; dsDNA, one strand shown
# Summary of the method: as §1
# HSF1 = HSF1 (Homo sapiens, UniProt Q00613 1-529); conditions: protein: recombinant; tags: N-terminal GST; chain copies: 3; dsDNA, one strand shown
# Summary of the method: as §1
# SPIC = target: T2, SPIC (Homo sapiens, UniProt Q8N5J4 1-248); conditions: protein: recombinant; tags: N-terminal GST; dsDNA, one strand shown
# T2 sequence: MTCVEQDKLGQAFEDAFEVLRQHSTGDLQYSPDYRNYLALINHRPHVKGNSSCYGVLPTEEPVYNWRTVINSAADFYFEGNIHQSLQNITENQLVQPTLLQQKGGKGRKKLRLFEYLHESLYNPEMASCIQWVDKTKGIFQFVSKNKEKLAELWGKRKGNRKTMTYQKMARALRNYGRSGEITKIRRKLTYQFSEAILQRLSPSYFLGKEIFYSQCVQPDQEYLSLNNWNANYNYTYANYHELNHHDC
# Summary of the method: as §1
# ELF4 = ELF4 (Homo sapiens, UniProt Q99607 1-663); conditions: protein: recombinant; tags: N-terminal GST; dsDNA, one strand shown
# Summary of the method: as §1
# ELK4 = target: T3, ELK4 (Homo sapiens, UniProt P28324-2 1-405); conditions: protein: recombinant; tags: N-terminal GST; dsDNA, one strand shown
# T3 sequence: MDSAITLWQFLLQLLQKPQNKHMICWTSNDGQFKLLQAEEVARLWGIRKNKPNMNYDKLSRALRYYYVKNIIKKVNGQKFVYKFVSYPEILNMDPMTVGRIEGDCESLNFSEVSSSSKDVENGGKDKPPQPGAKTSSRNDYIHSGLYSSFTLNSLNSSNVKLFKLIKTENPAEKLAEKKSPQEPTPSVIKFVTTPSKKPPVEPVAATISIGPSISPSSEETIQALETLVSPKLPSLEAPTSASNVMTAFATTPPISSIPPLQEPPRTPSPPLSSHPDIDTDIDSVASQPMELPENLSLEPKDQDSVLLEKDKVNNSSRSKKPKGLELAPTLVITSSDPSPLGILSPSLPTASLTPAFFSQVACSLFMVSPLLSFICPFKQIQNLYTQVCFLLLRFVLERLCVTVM
# Summary of the method: as §1
# ETV2 = target: T4, ETV2 (Homo sapiens, UniProt O00321 1-342); conditions: protein: recombinant; tags: N-terminal GST; dsDNA, one strand shown
# T4 sequence: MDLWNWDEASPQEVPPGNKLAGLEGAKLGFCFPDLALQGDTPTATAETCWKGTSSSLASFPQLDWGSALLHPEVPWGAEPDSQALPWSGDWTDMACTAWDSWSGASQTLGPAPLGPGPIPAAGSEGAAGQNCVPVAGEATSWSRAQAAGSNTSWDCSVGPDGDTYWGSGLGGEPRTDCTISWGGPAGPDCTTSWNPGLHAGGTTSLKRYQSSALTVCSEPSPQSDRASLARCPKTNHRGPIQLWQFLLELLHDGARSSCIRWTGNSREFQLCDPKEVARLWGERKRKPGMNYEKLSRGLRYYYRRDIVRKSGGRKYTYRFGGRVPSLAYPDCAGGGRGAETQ
# Summary of the method: as §1
# ELF3 = target: T5, ELF3 (Homo sapiens, UniProt P78545 1-371); conditions: protein: recombinant; tags: N-terminal GST; dsDNA, one strand shown
# T5 sequence: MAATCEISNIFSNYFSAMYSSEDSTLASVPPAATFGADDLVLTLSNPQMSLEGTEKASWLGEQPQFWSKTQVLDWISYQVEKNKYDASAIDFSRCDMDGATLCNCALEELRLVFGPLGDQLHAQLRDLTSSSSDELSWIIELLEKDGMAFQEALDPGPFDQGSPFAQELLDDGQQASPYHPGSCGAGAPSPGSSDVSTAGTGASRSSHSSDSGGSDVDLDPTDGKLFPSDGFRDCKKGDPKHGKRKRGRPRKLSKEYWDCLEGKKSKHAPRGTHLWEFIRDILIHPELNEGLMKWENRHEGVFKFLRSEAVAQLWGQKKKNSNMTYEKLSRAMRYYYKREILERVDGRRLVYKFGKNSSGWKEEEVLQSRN
# Summary of the method: as §1
# CRX = CRX (Homo sapiens, UniProt O43186 1-299); conditions: protein: recombinant; tags: N-terminal GST; dsDNA, one strand shown
# Summary of the method: as §1
# ETV1 = ETV1 (Homo sapiens, UniProt P50549 1-477); conditions: protein: recombinant; tags: N-terminal GST; dsDNA, one strand shown
# Summary of the method: as §1
# ERF = target: T6, ERF (Homo sapiens, UniProt P50548 1-548); conditions: protein: recombinant; tags: N-terminal GST; dsDNA, one strand shown
# T6 sequence: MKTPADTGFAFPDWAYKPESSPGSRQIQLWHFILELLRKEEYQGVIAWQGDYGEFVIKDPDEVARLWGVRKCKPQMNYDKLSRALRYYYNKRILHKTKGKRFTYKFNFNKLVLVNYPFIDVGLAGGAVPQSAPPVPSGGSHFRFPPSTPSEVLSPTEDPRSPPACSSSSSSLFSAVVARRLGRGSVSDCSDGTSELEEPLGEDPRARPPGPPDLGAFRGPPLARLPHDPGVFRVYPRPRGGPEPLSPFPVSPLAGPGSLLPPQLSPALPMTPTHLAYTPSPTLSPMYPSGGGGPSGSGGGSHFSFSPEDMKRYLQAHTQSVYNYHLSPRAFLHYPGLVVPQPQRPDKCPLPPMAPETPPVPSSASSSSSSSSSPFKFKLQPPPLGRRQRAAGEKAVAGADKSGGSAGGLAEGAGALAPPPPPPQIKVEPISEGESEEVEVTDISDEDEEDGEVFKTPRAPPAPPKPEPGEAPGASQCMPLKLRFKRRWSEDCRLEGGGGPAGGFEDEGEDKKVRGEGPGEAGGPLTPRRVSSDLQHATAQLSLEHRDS
# Summary of the method: as §1
# ETV3L = target: T7, ETV3L (Homo sapiens, UniProt Q6ZN32 1-361); conditions: protein: recombinant; tags: N-terminal GST; dsDNA, one strand shown
# T7 sequence: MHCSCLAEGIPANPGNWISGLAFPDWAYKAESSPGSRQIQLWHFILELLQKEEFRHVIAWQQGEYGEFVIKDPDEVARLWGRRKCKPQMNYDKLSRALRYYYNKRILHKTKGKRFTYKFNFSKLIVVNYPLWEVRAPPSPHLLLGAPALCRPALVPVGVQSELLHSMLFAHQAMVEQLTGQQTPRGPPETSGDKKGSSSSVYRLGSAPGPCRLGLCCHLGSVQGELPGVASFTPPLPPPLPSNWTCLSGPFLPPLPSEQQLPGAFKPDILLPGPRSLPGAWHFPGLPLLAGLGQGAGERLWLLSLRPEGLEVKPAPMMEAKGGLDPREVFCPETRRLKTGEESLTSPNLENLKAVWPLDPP
# Summary of the method: as §1
# ETS2 = target: T8, ETS2 (Homo sapiens, UniProt P15036 1-469); conditions: protein: recombinant; tags: N-terminal GST; dsDNA, one strand shown
# T8 sequence: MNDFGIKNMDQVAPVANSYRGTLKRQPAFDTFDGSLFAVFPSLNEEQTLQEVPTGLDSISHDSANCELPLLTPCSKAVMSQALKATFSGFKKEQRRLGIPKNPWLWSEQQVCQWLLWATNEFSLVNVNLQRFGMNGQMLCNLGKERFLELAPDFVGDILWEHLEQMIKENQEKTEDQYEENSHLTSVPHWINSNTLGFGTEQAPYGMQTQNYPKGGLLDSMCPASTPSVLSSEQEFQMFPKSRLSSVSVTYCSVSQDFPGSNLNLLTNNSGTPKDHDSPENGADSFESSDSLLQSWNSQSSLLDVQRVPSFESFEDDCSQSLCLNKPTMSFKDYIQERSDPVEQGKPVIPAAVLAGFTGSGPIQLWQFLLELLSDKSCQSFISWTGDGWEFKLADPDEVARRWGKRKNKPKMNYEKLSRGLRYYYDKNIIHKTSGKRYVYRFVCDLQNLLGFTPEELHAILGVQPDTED
# Summary of the method: as §1
# SPDEF = target: T9, SPDEF (Homo sapiens, UniProt O95238 1-335); conditions: protein: recombinant; tags: N-terminal GST; dsDNA, one strand shown
# T9 sequence: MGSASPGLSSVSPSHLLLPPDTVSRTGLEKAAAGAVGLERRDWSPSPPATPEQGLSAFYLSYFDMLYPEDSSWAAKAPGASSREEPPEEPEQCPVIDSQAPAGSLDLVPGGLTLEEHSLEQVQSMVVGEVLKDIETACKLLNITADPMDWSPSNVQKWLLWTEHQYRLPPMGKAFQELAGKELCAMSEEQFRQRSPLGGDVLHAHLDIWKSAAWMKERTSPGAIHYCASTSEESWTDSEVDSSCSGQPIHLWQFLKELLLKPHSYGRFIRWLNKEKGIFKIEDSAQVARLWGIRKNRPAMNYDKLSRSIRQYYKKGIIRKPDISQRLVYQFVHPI
# Summary of the method: as §1
# ETV7 = target: T10, ETV7 (Homo sapiens, UniProt Q9Y603 1-341); conditions: protein: recombinant; tags: N-terminal GST; dsDNA, one strand shown
# T10 sequence: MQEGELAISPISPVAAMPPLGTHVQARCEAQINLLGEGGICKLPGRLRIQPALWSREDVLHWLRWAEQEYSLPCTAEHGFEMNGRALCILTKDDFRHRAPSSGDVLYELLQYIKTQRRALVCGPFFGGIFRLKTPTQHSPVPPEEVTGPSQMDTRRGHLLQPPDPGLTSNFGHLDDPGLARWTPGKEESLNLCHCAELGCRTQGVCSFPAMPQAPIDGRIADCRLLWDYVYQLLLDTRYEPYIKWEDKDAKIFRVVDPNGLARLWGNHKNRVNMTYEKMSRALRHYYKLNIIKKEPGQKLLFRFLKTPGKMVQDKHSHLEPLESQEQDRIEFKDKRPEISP
# Summary of the method: as §1
# ELF5 = target: T11, ELF5 (Homo sapiens, UniProt Q9UKW6-2 1-255); conditions: protein: recombinant; tags: N-terminal GST; dsDNA, one strand shown
# T11 sequence: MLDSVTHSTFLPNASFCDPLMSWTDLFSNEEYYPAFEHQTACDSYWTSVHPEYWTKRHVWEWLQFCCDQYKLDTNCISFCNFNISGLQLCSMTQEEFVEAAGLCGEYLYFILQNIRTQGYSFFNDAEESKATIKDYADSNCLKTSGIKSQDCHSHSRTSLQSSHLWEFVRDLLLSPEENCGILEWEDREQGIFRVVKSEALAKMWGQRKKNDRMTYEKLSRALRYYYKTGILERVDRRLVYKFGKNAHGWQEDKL
# Summary of the method: as §1
# ETV3 = target: T12, ETV3 (Homo sapiens, UniProt P41162-2 1-143); conditions: protein: recombinant; tags: N-terminal GST; dsDNA, one strand shown
# T12 sequence: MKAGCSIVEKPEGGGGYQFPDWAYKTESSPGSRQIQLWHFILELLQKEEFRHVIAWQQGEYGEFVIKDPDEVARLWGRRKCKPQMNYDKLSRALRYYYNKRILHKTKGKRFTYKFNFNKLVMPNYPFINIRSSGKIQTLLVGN
# Summary of the method: as §1
# ETV6 = ETV6 (Homo sapiens, UniProt P41212 1-452); conditions: protein: recombinant; tags: N-terminal GST; dsDNA, one strand shown
# Summary of the method: as §1
# ELF4, sequence (Q99607 whole entry): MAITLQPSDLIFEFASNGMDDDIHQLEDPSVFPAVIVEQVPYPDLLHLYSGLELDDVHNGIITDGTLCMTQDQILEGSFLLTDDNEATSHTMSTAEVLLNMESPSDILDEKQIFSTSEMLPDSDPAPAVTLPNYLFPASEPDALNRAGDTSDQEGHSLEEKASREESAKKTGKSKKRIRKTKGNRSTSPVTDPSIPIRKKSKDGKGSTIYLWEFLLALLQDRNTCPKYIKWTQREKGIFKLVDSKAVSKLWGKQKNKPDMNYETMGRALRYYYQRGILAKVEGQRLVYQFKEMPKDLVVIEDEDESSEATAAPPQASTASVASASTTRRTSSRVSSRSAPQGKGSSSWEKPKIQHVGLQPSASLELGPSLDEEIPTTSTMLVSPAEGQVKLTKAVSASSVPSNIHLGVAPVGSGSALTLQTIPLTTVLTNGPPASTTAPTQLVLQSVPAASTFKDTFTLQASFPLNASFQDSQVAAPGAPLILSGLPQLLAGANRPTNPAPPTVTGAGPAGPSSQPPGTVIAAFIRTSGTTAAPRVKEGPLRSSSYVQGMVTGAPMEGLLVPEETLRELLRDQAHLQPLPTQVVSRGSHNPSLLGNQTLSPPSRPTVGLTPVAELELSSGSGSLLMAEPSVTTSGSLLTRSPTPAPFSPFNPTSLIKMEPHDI
# CRX, sequence (O43186 whole entry): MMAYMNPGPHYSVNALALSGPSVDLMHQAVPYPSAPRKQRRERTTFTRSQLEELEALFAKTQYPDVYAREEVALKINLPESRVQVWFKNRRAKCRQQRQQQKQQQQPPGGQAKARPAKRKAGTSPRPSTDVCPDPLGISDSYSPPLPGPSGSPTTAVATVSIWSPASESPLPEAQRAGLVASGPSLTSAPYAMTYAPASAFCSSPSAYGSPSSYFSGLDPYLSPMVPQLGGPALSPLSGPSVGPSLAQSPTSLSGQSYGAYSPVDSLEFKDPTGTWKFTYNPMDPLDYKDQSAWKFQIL
# ETV1, sequence (P50549 whole entry): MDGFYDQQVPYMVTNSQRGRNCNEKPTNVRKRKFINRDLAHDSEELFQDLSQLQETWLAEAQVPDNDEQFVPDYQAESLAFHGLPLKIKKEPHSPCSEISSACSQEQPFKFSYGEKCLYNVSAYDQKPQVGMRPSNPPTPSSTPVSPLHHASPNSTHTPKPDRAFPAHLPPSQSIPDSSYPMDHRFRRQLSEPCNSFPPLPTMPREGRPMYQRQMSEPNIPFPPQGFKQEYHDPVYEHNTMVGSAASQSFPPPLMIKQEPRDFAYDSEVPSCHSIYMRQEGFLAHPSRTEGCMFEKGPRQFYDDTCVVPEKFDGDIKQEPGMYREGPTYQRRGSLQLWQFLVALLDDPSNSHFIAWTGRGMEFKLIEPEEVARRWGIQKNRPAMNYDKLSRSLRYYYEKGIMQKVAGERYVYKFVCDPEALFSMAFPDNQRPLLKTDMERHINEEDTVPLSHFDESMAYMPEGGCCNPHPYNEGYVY
# ETV6, sequence (P41212 whole entry): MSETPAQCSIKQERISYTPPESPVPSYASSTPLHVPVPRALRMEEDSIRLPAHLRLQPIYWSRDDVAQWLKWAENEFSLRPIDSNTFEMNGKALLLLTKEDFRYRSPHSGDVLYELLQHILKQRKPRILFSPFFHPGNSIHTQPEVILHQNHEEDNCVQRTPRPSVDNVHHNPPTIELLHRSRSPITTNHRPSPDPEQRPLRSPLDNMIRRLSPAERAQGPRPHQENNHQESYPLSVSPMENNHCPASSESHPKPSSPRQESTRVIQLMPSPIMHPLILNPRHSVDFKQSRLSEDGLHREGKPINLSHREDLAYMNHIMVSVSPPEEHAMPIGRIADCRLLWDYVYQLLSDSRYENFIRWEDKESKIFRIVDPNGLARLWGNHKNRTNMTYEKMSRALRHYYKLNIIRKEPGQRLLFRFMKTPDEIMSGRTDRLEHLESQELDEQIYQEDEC
# ETV5, sequence (P41161 whole entry): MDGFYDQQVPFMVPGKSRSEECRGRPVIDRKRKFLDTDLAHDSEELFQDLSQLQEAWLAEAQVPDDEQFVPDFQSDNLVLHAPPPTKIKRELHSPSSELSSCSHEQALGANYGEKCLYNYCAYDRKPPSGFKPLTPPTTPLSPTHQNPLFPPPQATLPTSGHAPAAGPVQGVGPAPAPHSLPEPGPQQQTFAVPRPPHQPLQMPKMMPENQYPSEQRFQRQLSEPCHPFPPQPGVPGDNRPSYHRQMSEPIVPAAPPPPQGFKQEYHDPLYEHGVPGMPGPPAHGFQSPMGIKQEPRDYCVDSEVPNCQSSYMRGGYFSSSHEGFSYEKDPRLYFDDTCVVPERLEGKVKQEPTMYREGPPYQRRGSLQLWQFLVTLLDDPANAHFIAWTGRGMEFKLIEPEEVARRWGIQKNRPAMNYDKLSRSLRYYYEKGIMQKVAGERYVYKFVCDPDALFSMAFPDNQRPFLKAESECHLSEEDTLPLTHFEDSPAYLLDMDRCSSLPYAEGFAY
# HSF1, sequence (Q00613 whole entry): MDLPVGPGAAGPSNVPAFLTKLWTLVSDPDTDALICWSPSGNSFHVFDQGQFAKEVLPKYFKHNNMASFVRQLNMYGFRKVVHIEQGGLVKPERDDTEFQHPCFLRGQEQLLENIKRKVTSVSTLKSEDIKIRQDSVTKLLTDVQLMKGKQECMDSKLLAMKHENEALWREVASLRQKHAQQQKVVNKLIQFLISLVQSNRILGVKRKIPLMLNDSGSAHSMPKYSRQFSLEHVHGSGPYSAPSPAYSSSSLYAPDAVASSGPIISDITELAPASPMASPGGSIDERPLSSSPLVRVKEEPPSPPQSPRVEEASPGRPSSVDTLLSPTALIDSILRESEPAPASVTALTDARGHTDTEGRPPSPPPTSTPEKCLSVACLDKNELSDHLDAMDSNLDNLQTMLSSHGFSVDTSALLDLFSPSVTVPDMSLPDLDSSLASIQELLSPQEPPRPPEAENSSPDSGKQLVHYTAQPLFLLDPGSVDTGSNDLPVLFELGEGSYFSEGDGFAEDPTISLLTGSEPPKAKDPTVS
sequence,measurement,setting,value
CTTGAA,binding signal,FEV,"1.05 fold enrichment (6-mer frequency, TF over GST control)"
same,binding signal,ETV5,"1.09 fold enrichment (6-mer frequency, TF over GST control)"
same,binding signal,HSF1,"1.26 fold enrichment (6-mer frequency, TF over GST control)"
same,binding signal,SPIC,"1.09 fold enrichment (6-mer frequency, TF over GST control)"
same,binding signal,ELF4,"1.19 fold enrichment (6-mer frequency, TF over GST control)"
same,binding signal,ELK4,"1.22 fold enrichment (6-mer frequency, TF over GST control)"
same,binding signal,ETV2,"1.11 fold enrichment (6-mer frequency, TF over GST control)"
same,binding signal,ELF3,"1.08 fold enrichment (6-mer frequency, TF over GST control)"
same,binding signal,CRX,"1.16 fold enrichment (6-mer frequency, TF over GST control)"
same,binding signal,ETV1,"1.09 fold enrichment (6-mer frequency, TF over GST control)"
same,binding signal,ERF,"1.2 fold enrichment (6-mer frequency, TF over GST control)"
same,binding signal,ETV3L,"1.11 fold enrichment (6-mer frequency, TF over GST control)"
same,binding signal,ETS2,"1.16 fold enrichment (6-mer frequency, TF over GST control)"
same,binding signal,SPDEF,"1.13 fold enrichment (6-mer frequency, TF over GST control)"
same,binding signal,ETV7,"1.08 fold enrichment (6-mer frequency, TF over GST control)"
same,binding signal,ELF5,"1.15 fold enrichment (6-mer frequency, TF over GST control)"
same,binding signal,ETV3,"1.16 fold enrichment (6-mer frequency, TF over GST control)"
same,binding signal,ETV6,"1.07 fold enrichment (6-mer frequency, TF over GST control)"
